Results taken from PubChem BioAssay AID1863 (Southern Research Specialized Biocontainment Screening …, 2009).
Where “and” joins values, the source holds several entries; their conditions need not be identical. Equal entries are not always repeated. The whole screen tested about 300,000 compounds, of which about 480 (0.16%) were called active.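 The calls were made as follows: active = inhibition over 29.93%, a cutoff 3 SD above the screen mean, later confirmed by dose response; inconclusive = inhibition over 29.93% but no dose response follow-up; inactive = inhibition at most 29.93% or unconfirmed.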 A selection follows. Measured potencies and affinities stand elsewhere.

Experiment: inhibitors of PhoP regulon expression, primary screen, Salmonella Typhimurium, GFP reporter (AID 1863);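 also: 0% = low Mg2+ inducing control and 100% = high Mg2+ repressing control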
Details: S. Typhimurium PhoP-regulated promoter GFP reporter, 4 h; at 50 µM; hits give high values

inhibition, inactive:
COCCNC(=O)C1CCC(Cn2c(=S)[nH]c3ccccc3c2=O)CC1 (stereo not given) 4.17%
Cc1ccc2oc(=O)c(/C=C(\O)C(C)(C)C)nc2c1 -0.34%
CC(C)(C)/C(O)=C/c1nc2ccccc2oc1=O -5.43%
CC(=O)Nc1ccc(CN(C)CC2CCCN(CCc3cccc(C(F)(F)F)c3)C2)cc1 (stereo not given) 8.69%
COc1ccccc1N=CC=C1OC(C)(C)C(C)(C)O1 -3.09%
CCC[C@@H](CNC)NC[C@H](Cc1ccccc1)NCCCCc1ccccc1 3.18%
CC(Cc1cccc(C(F)(F)F)c1)NCCOC(=O)c1ccccc1 (stereo not given) -9.48% and -7.52%
CCC[C@H](CN[C@@H](CNC)[C@H](C)CC)NCCc1cc(C(F)(F)F)cc(C(F)(F)F)c1 19.5%
CNC[C@@H](C)NC[C@@H](Cc1ccccc1)NCCc1ccccc1 9.81%
Cc1ccccc1-c1noc(CCC(=O)NCC2CCCO2)n1 (stereo not given) 6.26%
O=C1OCCC/C1=C\c1ccc2c(c1)OCO2 1.4%
O=C(Cc1nc2ccccc2[nH]1)c1cccc([N+](=O)[O-])c1 -11.1%
CCC(=O)N1C(=O)C2(Nc3ccccc3N2)c2ccccc21 -1.88%
CC(C)(C)c1ccc(NC(=O)COC(=O)c2ccc(NS(=O)(=O)c3ccc(F)c(F)c3)cc2)cc1 1.23%
COc1ccc(Cc2c(N)nc(N)nc2N)cc1 2.89%
CCCOc1ccc(Cc2nc(N)nc(N)n2)cc1 20.1%
CC(C)Oc1ccc(Cc2cnc(=S)[nH]c2N)cc1 5.16%
Cc1cc(=O)[nH]c(Cc2ccc(OC(C)C)cc2)n1 10.3%
CCCCOc1ccc(CN(C)c2ncnc(N)n2)cc1 -10.1%
COc1cc(C)c(Cc2cnc(N)nc2N)cc1OC -1.03%
O=C(Nc1ccc(N2CCOCC2)c(Cl)c1)c1ccc(F)cc1 -2.15%
S=C(NCC1CCCO1)c1ccc(Br)cc1 (stereo not given) 2.88%
CCOC(=O)C1(C)/C(=N/Nc2ccccc2)C(=O)C(=O)N1c1ccccc1 (stereo not given) -7.22%
CCCn1cnnc1CNC(=O)C1CCC(=O)N(CCCc2ccccc2)C1 (stereo not given) 2.57%
CCOC(=O)c1cc(S(=O)(=O)NCC2CCN(Cc3cccc(C)c3)CC2)cn1C 1.53%
O=C(Nc1ccnn1C1CCN(C(=O)c2c(F)cccc2F)CC1)C1CC1 -1.51%
Cc1ncc(CN2CCCC(CCC(=O)NCc3ccc(F)c(F)c3)C2)s1 (stereo not given) -2.44%
Cn1cnc([N+](=O)[O-])c1Oc1ccccc1 21.7%
Cn1cnc([N+](=O)[O-])c1Oc1ccc2ccccc2c1 16.2%
CCCCCCC(C)n1[nH]c(=O)cc1N (stereo not given) 0.2%
Cc1ccc(-c2noc(CN3C(C)CCCC3C)n2)cc1 (stereo not given) 3.05%
Cc1ccc(C(=O)NC2CCCCC2)cc1S(=O)(=O)N1CCCC1 4.45%
Cc1ccc(NC(=S)NC(CO)C(O)c2ccc([N+](=O)[O-])cc2)cc1 (stereo not given) 8.17%
CS(=O)(=O)c1ccc(C(=O)NCc2ccccc2F)cc1 -3.92%
CS(=O)(=O)c1ccc(C(=O)NC(Cc2ccccc2)c2ccccc2)cc1 (stereo not given) 4.54%
O=C(O)c1cc(S(=O)(=O)NC(CO)C(O)c2ccc([N+](=O)[O-])cc2)ccc1Br (stereo not given) 8.08%
Cc1cccc(CN2CCN(Cc3cccc(-n4cccn4)c3)CC2CCO)n1 (stereo not given) -2.39%
O=C1CCN(Cc2ccc(Cl)cc2)N1 -4.83%
CC(=O)c1cccc(S(=O)(=O)Nc2ccc(N3CCOCC3)cc2)c1 -4.4%
CCCCN1C(N)=NC[C@@H]1c1ccccc1 -3.32%
CCCCN1C(N)=NC[C@@H]1Cc1ccc(O)cc1 0.58%
NCCCC[C@H]1CN=C(N)N1CCCCC1CCCCC1 11.9%
NC1=NC[C@@H](Cc2ccc(O)cc2)N1CCC12CC3CC(CC(C3)C1)C2 -0.89%
CCCCN1C(N)=NC[C@H]1Cc1ccc(O)cc1 5.24%
NC1=NC[C@H](c2ccccc2)N1CC1CCCCC1 -3.43%
NC1=NC[C@H](Cc2ccc(O)cc2)N1CC1CCCCC1 3.06%
NC1=NC[C@@H](Cc2ccc(O)cc2)N1CC1CCCCC1 -0.19%
Cc1ccccc1OCC(=O)Nc1ccc(N2CCN(C)CC2)c(Cl)c1 5.97%
COC(=O)c1ccc(OCC(=O)c2ccc(C)c(C)c2)cc1 -11.3%
CCOC(=O)c1c(-c2ccccc2)nc2cc(C)ccn12 -0.32%
Nc1nonc1NN=C1CCCCC1 2.62%
COc1ccc(N(CC(=O)NC2CCCC2)C(=O)c2ccc(C)s2)cc1OC -1.51%
Cc1ccc(S(=O)(=O)N/N=C/c2cccs2)cc1 1.58%
COc1ccc(OC)c(S(=O)(=O)CC(O)CS(=O)(=O)c2ccccc2)c1 (stereo not given) -7.1%
O=C(CC1C(=O)NCCN1CCCc1ccccc1)NCCc1ccccc1F (stereo not given) 5.1%
NC1=NC[C@H](Cc2ccccc2)N1CC1CCCCC1 -1.5%
CN(C)C1=NC[C@H](Cc2ccccc2)N1CCCC1CCCC1 -2.38%
Cc1nn(-c2ccccc2)c(N2CCCC2)c1/C=N/NC(=O)c1ccccc1O -4.47%
O=C(Oc1ccc(/C=N/NC(=O)c2ccccc2O)cc1)c1ccccc1 -2.42%
Cc1ccc(CCNC(=O)C2CCCN(S(=O)(=O)c3c(C)nn(C)c3C)C2)cc1 (stereo not given) -2.59%
Cc1[nH]c2ccccc2c1C(=O)CSC(=S)N1CCCCC1 -9.67%
O=C(Cc1nnc(NC(=O)Nc2ccccc2)s1)Nc1ccccc1 0.5%
Cc1cccc(NC(=S)N2CCC(N(C)CC3CCCO3)CC2)c1 (stereo not given) 2.69%
Cc1cc(C(C)(C)C)ccc1OCCCCN1CCCC1 -7.85%
CCC(C)(C)c1ccc(OCCCC[n+]2cccc(C)c2)c(C(C)(C)CC)c1 25.6%
CCC(C)(C)c1ccc(OCC(=O)N(C)C)c(C(C)(C)CC)c1 -2.72%
Cc1cc[n+](CC[n+]2ccc(C)cc2)cc1 6.23%
Cc1nc2c(ncn2-c2ccccc2)c(=O)n1NC(=O)CN1CCN(C)CC1 4.84%
COc1ccc(CNc2ncccc2[N+](=O)[O-])cc1 2.57%
COC(C(=O)Nc1ccc(Br)cc1F)c1ccccc1 (stereo not given) 4.52%
COc1ccc2[nH]cc(/C=N/NS(=O)(=O)c3ccc(C)cc3)c2c1 -5.48%
NC(=S)N/N=C/c1c[nH]c2ccc(OCc3ccccc3)cc12 1.88%
N=c1n(Cc2ccc(Cl)cc2)c2ccccc2n1CC(O)COc1ccccc1 (stereo not given) 3.85%
COc1ccccc1OCC(O)Cn1c(=N)n(Cc2ccccc2)c2ccccc21 (stereo not given) -0.92%
O=C(NC1CCCCC1)C1COc2ccccc2O1 (stereo not given) 1.35%
CCCC(=O)Nc1ccc(C(=O)N/N=C/c2ccc([N+](=O)[O-])o2)cc1 -16.6%
Cc1cc(C(=O)N/N=C/c2ccc([N+](=O)[O-])o2)c(C)o1 -2.92%
Cc1scc(C(=O)N/N=C/c2ccco2)c1C 0.79%
O=C(N/N=C/C=C/c1ccc([N+](=O)[O-])cc1)c1cccs1 -4.65%
O=C(N/N=C/C=C/c1ccccc1[N+](=O)[O-])c1cccs1 -10.8%
O=C(N/N=C/c1ccc([N+](=O)[O-])o1)c1ccncc1 3.52%
OC1CCN(Cc2ccc(OCc3ccccc3)cc2)CC1 2.08%
O=S(=O)(c1ccc(Br)cc1)N1CCN=C1SCc1cccc(F)c1 -2.02%
Cc1c(C(=O)N(Cc2cccc(Br)c2)C2CCS(=O)(=O)C2)oc2ccc(F)cc12 (stereo not given) 3.11%
O=C(ONC1=NCCCCC1)c1ccc(Cl)cc1 -13.6%
Cc1nn(C)c(=O)n1-c1ccccc1 0.59%
O=C(N/N=C/c1ccc(Br)s1)c1cccs1 0.89%
O=C(N/N=C\c1ccc(Cl)s1)c1cccs1 -9.8%
O=C(N/N=C\c1cc2c(cc1[N+](=O)[O-])OCO2)c1cccs1 -4.81%
O=C(N/N=C/c1ccccc1[N+](=O)[O-])c1cccs1 -1.95%
COc1ccccc1NC(=O)Nc1ccc(Cl)c(S(=O)(=O)Nc2ccccc2OC)c1 -18.5%
CCOc1ccc(CN(CC)C(=O)c2ccc3c(c2)[nH]c(=O)c(=O)n3CC)cc1OC 2.8%
COc1ccccc1CCNC(=O)C1(C)CC1(Cl)Cl (stereo not given) -0.33%
O=C(CN1CCN(Cc2ccccc2)CC1)NCc1ccc(Cl)cc1 3.85%
CCOC(=O)C1CCCN(C(=O)c2ccccc2NC(C)=O)C1 (stereo not given) 8.46%
OCCn1c(CSc2nnc(-c3ccco3)n2-c2ccccc2)nc2ccc(Cl)cc21 8.64%
COc1cccc(-c2nc(=S)c3c(n2CCCO)CCCC3)c1 6.79%
CSc1cccc(NC(=S)N(CCCN2CCCC2)Cc2cccs2)c1 2.61%
CN1/C(=C\C=O)C(C)(C)c2ccccc21 4.13%
CN1\C(=C/C=C/C=C/C=[N+](C)C)C(C)(C)c2ccccc21 -18.9%
